The full data set covers some 7,900 targets. This sample favours those with a hit. About 0.6% of all pairs of compound and target were hits.
What was measured:
Test in all cases: log2 fold change, soluble protein after heating vs DMSO (PISA); higher = thermal stabilisation; K562 cells, 10 uM, 30 min; active = over 0.2 and 3.5 SD of the protein, either way, in both replicates (recomputed)
[1] = compound: NC(=O)Nc1cc(-c2cccc(F)c2)sc1C(=O)N[C@H]1CCCNC1
In short: (§1)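 Quantification of soluble protein used TMTpro 16plex LC-MS/MS, with channel sums equalised. Samples were the supernatant after 21,000xg for 90 min of pooled aliquots from K562 cells (2×10^6 cells/mL) treated with 10 μM compound for 30 min, heated for 3 min over 48°C-58°C, and extracted in PBS with 0.5% NP-40 at 4°C. Values, from duplicates, describe thermal stability against control samples on a log2 fold-change scale.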

[2] = compound: NC(=O)c1cnc(N[C@@H]2CCCC[C@@H]2N)nc1Nc1cccc(-n2nccn2)c1
In short: as §1

[3] = compound: NC1(c2ccc(-c3nc4ccn5c(=O)[nH]nc5c4cc3-c3ccccc3)cc2)CCC1
In short: as §1

[4] = compound: NCC(=O)Nc1ccc(-n2nc(C(F)(F)F)cc2-c2ccc3c(ccc4ccccc43)c2)cc1
In short: as §1

entinostat = compound: Nc1ccccc1NC(=O)c1ccc(CNC(=O)OCc2cccnc2)cc1 [entinostat]
In short: as §1

vorinostat = compound: O=C(CCCCCCC(=O)Nc1ccccc1)NO [vorinostat]
In short: as §1

citarinostat = compound: O=C(CCCCCCNC(=O)c1cnc(N(c2ccccc2)c2ccccc2Cl)nc1)NO [citarinostat]
In short: as §1

silmitasertib = compound: O=C(O)c1ccc2c(c1)nc(Nc1cccc(Cl)c1)c1ccncc12 [silmitasertib]
In short: as §1

[5] = compound: O=C1NC(=O)C(c2cnc3ccccn23)=C1c1cn2c3c(cc(F)cc13)CN(C(=O)N1CCCCC1)CC2
In short: as §1

[6] = compound: c1cc(OCCN2CCCCC2)cc(-c2n[nH]c3ccc(-c4nnc[nH]4)cc23)c1
In short: as §1

entospletinib = compound: c1cn2cc(-c3ccc4cn[nH]c4c3)nc(Nc3ccc(N4CCOCC4)cc3)c2n1 [entospletinib]
In short: as §1

Measured: log2 fold change

LDAH isoform 2 (UniProt Q9H6V9)
inactive: [1] -0.049 | [2] 0.018 | [4] -0.041 | entinostat 0.014 | vorinostat -0.011 | citarinostat 0.061 | silmitasertib 0.014 | [5] -0.16 | [6] -0.057 | entospletinib 0.016
active: [3] 0.979

IPO11 isoform 2 (UniProt Q9UI26)
inactive: [1] -0.004 | [2] -0.074 | [3] -0.113 | [4] -0.039 | entinostat 0.022 | vorinostat 0.027 | citarinostat 0.048 | silmitasertib 0.032 | [5] -0.027 | [6] 0.005 | entospletinib 0.022

KCT2 (UniProt Q8NC54)
active: [3] -0.378
inactive: [1] 0.047 | [2] -0.029 | [4] 0.013 | entinostat -0.054 | vorinostat 0.022 | citarinostat 0.05 | silmitasertib 0.035 | [5] 0.047 | [6] -0.02 | entospletinib 0.022

MED16 (UniProt Q9Y2X0)
inactive: [1] 0.108 | [2] 0.021 | [3] -0.005 | [4] -0.044 | entinostat -0.047 | vorinostat 0.107 | citarinostat -0.094 | silmitasertib 0.026 | [5] 0.06 | [6] -0.117 | entospletinib 0.014

MFF (UniProt Q9GZY8)
Chain of UniProt Q9GZY8 (Q9GZY8 whole entry, looked up): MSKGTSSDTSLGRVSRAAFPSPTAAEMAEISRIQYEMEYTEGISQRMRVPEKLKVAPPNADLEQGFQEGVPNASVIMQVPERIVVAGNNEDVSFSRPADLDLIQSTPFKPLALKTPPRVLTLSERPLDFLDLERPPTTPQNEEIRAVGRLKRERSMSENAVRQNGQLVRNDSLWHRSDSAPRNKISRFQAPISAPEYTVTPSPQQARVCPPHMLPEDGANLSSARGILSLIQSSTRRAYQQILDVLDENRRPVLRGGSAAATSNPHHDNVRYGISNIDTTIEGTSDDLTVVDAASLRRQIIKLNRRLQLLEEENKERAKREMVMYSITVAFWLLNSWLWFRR
active: [2] -0.224
inactive: [1] -0.098 | [3] -0.125 | [4] -0.102 | entinostat -0.015 | vorinostat 0.006 | citarinostat -0.007 | silmitasertib 0.04 | [5] -0.06 | [6] -0.135 | entospletinib -0.029

MAD2L1 (UniProt Q13257)
inactive: [1] -0.013 | [2] -0.09 | [3] -0.193 | [4] -0.124 | entinostat 0.036 | vorinostat 0.021 | citarinostat 0.014 | silmitasertib 0.072 | [5] -0.032 | [6] 0.006 | entospletinib 0.064

IK (UniProt Q13123)
inactive: [1] -0.016 | [2] 0.119 | [3] 0.06 | [4] -0.08 | entinostat 0.008 | vorinostat 0.026 | citarinostat -0.235 | silmitasertib 0.132 | [5] 0.017 | [6] -0.078 | entospletinib 0.015

LDLR (UniProt P01130)
Chain of UniProt P01130 (P01130 whole entry, looked up): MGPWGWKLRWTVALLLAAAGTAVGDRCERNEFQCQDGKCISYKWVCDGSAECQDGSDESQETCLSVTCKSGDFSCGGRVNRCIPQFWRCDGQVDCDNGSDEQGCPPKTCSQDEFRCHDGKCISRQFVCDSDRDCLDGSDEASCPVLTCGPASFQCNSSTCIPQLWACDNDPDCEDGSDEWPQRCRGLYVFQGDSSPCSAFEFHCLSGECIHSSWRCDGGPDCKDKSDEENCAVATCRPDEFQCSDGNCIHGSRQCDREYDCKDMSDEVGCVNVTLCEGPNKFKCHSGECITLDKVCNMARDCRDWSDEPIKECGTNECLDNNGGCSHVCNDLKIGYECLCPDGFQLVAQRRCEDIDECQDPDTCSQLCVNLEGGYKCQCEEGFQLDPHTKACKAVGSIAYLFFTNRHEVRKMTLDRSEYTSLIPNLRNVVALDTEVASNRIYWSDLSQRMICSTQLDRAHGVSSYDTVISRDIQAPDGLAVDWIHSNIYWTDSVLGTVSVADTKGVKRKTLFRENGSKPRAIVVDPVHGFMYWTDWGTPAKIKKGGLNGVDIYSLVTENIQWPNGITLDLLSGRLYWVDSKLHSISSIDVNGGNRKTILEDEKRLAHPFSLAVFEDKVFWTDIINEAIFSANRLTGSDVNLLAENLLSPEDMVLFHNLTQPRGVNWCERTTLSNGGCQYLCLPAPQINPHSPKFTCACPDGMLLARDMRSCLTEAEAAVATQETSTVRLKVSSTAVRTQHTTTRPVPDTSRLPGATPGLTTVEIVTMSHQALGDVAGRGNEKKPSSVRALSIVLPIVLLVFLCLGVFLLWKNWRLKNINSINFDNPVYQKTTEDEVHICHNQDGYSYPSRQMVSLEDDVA
inactive: [1] 0.005 | [2] 0.093 | [3] 0.008 | [4] 0.124 | entinostat 0.057 | vorinostat -0.038 | citarinostat -0.035 | silmitasertib 0.074 | [5] 0.019 | [6] -0.071 | entospletinib -0.008

LUC7L (UniProt Q9NQ29)
inactive: [1] -0.061 | [2] 0.011 | [3] 0.17 | [4] -0.043 | entinostat -0.01 | vorinostat -0.058 | citarinostat -0.052 | silmitasertib -0.006 | [5] 0.133 | [6] -0.095 | entospletinib 0.083

MEPCE (UniProt Q7L2J0)
Chain of UniProt Q7L2J0 (Q7L2J0 whole entry, looked up): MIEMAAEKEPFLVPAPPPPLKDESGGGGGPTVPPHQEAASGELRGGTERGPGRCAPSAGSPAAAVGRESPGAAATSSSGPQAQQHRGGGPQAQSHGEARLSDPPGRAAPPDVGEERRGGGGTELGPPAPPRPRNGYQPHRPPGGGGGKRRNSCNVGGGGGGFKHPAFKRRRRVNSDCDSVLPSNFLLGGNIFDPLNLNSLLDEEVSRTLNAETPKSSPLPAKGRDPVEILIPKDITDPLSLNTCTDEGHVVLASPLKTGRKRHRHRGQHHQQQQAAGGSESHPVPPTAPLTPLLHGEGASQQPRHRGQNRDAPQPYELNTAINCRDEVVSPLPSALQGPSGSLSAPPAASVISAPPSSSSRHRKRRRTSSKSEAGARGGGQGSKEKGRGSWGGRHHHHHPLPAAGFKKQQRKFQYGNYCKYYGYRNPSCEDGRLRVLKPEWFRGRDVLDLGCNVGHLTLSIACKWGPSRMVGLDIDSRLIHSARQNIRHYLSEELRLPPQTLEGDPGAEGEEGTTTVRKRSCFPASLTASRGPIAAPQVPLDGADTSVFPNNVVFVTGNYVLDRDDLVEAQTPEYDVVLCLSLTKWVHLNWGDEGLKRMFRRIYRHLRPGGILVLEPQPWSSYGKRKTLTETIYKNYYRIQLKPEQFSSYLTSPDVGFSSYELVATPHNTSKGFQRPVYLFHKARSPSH
inactive: [1] -0.085 | [2] -0.152 | [3] -0.127 | [4] -0.004 | entinostat 0.063 | vorinostat 0.107 | citarinostat 0.005 | silmitasertib 0.02 | [5] -0.019 | [6] 0.026 | entospletinib 0.154

LMBRD1 (UniProt Q9NUN5)
inactive: [1] 0.006 | [2] 0.046 | [3] -0.243 | [4] -0.162 | entinostat 0.099 | vorinostat 0.048 | citarinostat 0.048 | silmitasertib -0.028 | [5] -0.003 | [6] 0.049 | entospletinib -0.03

MAP3K7 (UniProt O43318)
inactive: [1] -0.162 | [2] 0.033 | [3] -0.141 | [4] -0.086 | entinostat 0.035 | vorinostat 0.033 | citarinostat 0.063 | silmitasertib 0.004 | [5] 0.091 | [6] -0.068 | entospletinib 0.055

MIEN1 (UniProt Q9BRT3)
Chain of UniProt Q9BRT3 (Q9BRT3 whole entry, looked up): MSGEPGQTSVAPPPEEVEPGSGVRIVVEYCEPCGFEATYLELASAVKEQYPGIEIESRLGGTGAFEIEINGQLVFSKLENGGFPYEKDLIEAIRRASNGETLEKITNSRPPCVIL
inactive: [1] 0.045 | [2] 0.003 | [3] -0.013 | [4] 0.001 | entinostat 0.016 | vorinostat -0.042 | citarinostat -0.007 | silmitasertib 0.004 | [5] -0.131 | [6] 0.057 | entospletinib -0.01

KIAA1324L (UniProt A8MWY0)
inactive: [1] -0.016 | [2] -0.015 | [3] -0.138 | [4] 0.009 | entinostat -0.067 | vorinostat 0.003 | citarinostat 0.004 | silmitasertib -0.014 | [5] -0.013 | [6] -0.094 | entospletinib 0.028

LIMD1 (UniProt Q9UGP4)
inactive: [1] 0.009 | [2] 0.005 | [3] 0.004 | [4] -0.029 | entinostat -0.038 | vorinostat 0.025 | citarinostat 0.052 | silmitasertib 0.03 | [5] -0.06 | [6] 0.01 | entospletinib -0.025

LYN (UniProt P07948)
active: [1] 0.385
inactive: [2] 0.048 | [3] -0.048 | [4] -0.016 | entinostat -0.006 | vorinostat 0.058 | citarinostat 0.017 | silmitasertib 0.176 | [5] 0.022 | [6] 0.143 | entospletinib -0.024

MCL1 (UniProt Q07820)
inactive: [1] -0.074 | [2] -0.33 | [3] -0.093 | [4] -0.039 | entinostat 0.072 | vorinostat 0.011 | citarinostat -0.079 | silmitasertib 0.034 | [5] -0.112 | [6] 0.142 | entospletinib 0.081

MFSD5 isoform 2 (UniProt Q6N075)
inactive: [1] -0.037 | [2] 0.035 | [3] -0.137 | [4] -0.089 | entinostat -0.099 | vorinostat -0.093 | citarinostat -0.009 | silmitasertib -0.033 | [5] -0.193 | [6] -0.049 | entospletinib -0.005

MCU (UniProt Q8NE86)
Chain of UniProt Q8NE86 (Q8NE86 whole entry, looked up): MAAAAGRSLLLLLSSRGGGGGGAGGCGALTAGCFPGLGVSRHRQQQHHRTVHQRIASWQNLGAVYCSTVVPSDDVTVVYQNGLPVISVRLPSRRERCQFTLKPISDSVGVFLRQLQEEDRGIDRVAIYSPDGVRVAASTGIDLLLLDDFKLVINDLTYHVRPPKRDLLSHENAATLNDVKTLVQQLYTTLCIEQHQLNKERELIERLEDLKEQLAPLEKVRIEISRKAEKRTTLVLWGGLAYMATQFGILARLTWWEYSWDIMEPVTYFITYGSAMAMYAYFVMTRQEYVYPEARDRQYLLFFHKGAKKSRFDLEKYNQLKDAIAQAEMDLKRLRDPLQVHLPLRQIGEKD
inactive: [1] 0.005 | [2] -0.059 | [3] -0.142 | [4] -0.131 | entinostat 0.034 | vorinostat -0.013 | citarinostat 0.075 | silmitasertib -0.007 | [5] -0.034 | [6] -0.052 | entospletinib 0.031

KIF2C (UniProt Q99661)
Chain of UniProt Q99661 (Q99661 whole entry, looked up): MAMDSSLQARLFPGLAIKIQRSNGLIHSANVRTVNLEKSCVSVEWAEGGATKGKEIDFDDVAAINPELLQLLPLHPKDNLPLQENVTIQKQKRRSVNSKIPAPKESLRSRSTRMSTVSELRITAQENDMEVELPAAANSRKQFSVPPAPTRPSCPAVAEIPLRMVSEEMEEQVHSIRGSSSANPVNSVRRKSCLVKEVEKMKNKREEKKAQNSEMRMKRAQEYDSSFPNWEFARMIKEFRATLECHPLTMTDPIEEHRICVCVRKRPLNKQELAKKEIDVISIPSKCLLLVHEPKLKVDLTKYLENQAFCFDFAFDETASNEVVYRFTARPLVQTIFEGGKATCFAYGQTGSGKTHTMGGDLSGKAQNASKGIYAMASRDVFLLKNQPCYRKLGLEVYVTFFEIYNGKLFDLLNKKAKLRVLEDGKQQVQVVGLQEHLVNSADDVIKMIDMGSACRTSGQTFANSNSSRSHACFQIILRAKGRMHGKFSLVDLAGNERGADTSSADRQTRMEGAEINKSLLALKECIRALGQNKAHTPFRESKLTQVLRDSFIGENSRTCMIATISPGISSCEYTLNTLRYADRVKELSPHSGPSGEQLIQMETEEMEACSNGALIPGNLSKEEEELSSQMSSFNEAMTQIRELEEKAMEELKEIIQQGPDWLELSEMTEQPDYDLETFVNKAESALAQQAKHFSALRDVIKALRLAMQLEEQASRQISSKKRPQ
inactive: [1] -0.024 | [2] 0 | [3] -0.053 | [4] -0.068 | entinostat 0.095 | vorinostat 0.122 | citarinostat 0.156 | silmitasertib -0.009 | [5] -0.005 | [6] -0.001 | entospletinib -0.097

KLHL18 (UniProt O94889)
Chain of UniProt O94889 (O94889 whole entry, looked up): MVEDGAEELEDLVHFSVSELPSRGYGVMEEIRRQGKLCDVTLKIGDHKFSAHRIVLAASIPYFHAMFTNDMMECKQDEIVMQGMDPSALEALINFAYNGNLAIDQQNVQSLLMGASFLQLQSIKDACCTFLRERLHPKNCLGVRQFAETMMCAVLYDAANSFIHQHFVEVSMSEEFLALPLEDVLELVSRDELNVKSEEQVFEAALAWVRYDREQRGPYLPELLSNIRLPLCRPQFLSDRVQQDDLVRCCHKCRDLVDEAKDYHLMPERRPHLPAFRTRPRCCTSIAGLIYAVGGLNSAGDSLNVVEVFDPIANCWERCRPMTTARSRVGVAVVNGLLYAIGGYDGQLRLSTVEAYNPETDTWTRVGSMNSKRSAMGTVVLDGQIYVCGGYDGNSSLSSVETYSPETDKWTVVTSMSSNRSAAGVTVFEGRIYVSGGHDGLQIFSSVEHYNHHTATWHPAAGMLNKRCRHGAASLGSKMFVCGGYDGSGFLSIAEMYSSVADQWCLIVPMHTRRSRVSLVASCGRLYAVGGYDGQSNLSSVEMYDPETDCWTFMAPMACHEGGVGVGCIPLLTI
inactive: [1] 0.132 | [2] -0.034 | [3] -0.145 | [4] -0.123 | entinostat -0.045 | vorinostat 0.137 | citarinostat 0.123 | silmitasertib -0.029 | [5] -0.014 | [6] -0.022 | entospletinib -0.016

MAP4 (UniProt P27816)
Chain of UniProt P27816 (P27816 whole entry, looked up): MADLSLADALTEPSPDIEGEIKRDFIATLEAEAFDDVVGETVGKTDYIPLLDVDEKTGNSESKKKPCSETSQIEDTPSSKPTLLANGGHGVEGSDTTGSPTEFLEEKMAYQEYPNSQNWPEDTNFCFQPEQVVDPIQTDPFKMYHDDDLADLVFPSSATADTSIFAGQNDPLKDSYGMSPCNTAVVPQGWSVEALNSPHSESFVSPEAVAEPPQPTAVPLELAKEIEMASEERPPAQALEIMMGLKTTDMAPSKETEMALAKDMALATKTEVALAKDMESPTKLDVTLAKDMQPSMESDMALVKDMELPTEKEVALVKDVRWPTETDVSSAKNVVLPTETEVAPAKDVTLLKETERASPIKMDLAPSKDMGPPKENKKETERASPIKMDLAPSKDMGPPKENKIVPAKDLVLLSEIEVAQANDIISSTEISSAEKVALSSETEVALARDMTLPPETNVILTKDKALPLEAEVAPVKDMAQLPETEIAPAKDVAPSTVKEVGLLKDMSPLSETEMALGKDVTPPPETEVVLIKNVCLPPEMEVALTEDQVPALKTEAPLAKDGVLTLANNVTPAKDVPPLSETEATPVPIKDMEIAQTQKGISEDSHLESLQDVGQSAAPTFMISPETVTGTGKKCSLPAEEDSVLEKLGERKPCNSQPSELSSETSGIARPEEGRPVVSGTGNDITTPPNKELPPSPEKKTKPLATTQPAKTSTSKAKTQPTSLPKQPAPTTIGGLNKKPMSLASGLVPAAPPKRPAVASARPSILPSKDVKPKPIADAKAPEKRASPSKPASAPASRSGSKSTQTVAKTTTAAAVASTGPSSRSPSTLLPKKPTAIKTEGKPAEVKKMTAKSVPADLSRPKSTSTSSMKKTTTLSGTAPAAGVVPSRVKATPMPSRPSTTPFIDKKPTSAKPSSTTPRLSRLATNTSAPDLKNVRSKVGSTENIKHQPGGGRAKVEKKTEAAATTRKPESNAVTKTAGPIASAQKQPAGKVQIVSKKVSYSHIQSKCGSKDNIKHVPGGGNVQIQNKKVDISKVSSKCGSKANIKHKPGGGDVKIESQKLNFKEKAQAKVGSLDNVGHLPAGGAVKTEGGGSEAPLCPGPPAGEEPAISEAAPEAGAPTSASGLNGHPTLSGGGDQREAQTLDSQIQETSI
inactive: [1] 0.039 | [2] 0.002 | [3] 0.04 | [4] 0.025 | entinostat -0.015 | vorinostat -0.013 | citarinostat -0.007 | silmitasertib -0.018 | [5] 0.003 | [6] -0.014 | entospletinib -0.017

MAGOHB (UniProt Q96A72)
inactive: [1] -0.081 | [2] 0.177 | [3] -0.039 | [4] -0.132 | entinostat 0.016 | vorinostat -0.023 | citarinostat 0.043 | silmitasertib -0.006 | [5] 0.002 | [6] -0.089 | entospletinib 0.097

LTO1 (UniProt Q8WV07)
Chain of UniProt Q8WV07 (Q8WV07 whole entry, looked up): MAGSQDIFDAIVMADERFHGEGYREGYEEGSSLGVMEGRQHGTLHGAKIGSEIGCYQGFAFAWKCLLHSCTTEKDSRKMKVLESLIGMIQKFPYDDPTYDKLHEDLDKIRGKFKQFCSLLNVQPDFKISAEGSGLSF
inactive: [1] -0.077 | [2] 0.009 | [3] -0.011 | [4] 0.094 | entinostat -0.097 | vorinostat 0.005 | citarinostat 0.044 | silmitasertib 0.158 | [5] -0.015 | [6] -0.126 | entospletinib -0.047

IWS1 (UniProt Q96ST2)
inactive: [1] -0.049 | [2] 0.034 | [3] -0.028 | [4] -0.171 | entinostat 0.012 | vorinostat -0.008 | citarinostat -0.059 | silmitasertib 0.054 | [5] -0.032 | [6] 0 | entospletinib 0.159

— the supplement of paper PMC10849652
